From PubChem BioAssay

system: glycogen synthase kinase-3 (GSK3A per assay name; protocol says GSK3B); assay: compounds binding glycogen synthase kinase-3 – biochemical, small-molecule microarray, 635 nm fluorescence, GSK3A, primary screen (AID 1103); conditions: fluorescence 635 nm, higher = more signal; note: the record names both GSK3A and GSK3B

| SMILES | composite z-score |
| --- | --- |
| CCCC1(C(=O)OC)C=C2C(=C(C)C(=O)C2C)CN1 (stereo not given) | -0.636 |
| NCCCCCNC(=O)[C@@H]1C[C@@H]2C(=O)N[C@@H](CCCCN)C(=O)N2[C@@H]1c1ccc(O)cc1 | 1.34 |
| CCCN1C(=O)[C@]2(Cc3ccccc31)N=C(c1ccc(OCCCO)cc1)O[C@@H]2c1ccccc1 | 1.26 |
| CCN(CC)c1ccc(N2CC=CC34O[C@@H]5/C=C\CCCOC(=O)C5[C@H]3C(=O)N(C(C)CO)[C@@H]4C2=O)cc1 (stereo not given in full) | -0.208 |
| NC(=O)[C@H]1[C@@H]2C(=O)O[C@@H](c3ccccc3)[C@@H](c3ccccc3)N2[C@@H](c2ccc(OCCO)cc2)[C@]12C(=O)Nc1ccc(C#CCCO)cc12 | 0.608 |
| CC(C)C(CO)N1C(=O)[C@@H]2[C@H]3C(=O)OCC=C[C@H]3OC23C=CCN(c2ccc(Cl)cc2)C(=O)[C@@H]13 (stereo not given in full) | -0.889 |
| C=CCNC(=O)[C@@H]1[C@H]2C(=O)O[C@H](c3ccccc3)[C@H](c3ccccc3)N2[C@H](c2ccccc2OCCO)[C@@]12C(=O)Nc1ccc(C#CCC(C(=O)OC)C(=O)OC)cc12 | 1.03 |
| COc1ccc(C#Cc2ccc3c(c2)[C@]2(C(=O)N3)[C@H](C(=O)O)[C@H]3C(=O)O[C@H](c4ccccc4)[C@H](c4ccccc4)N3[C@@H]2c2ccc(O)cc2)cc1 | -0.352 |
| CCCC[C@@H](O)C1=C(COC)C[C@H]2C(=O)N(Cc3ccccc3)C(=O)[C@H]2[C@H]1CO | 0.464 |
| COC(=O)[C@@]1(Cc2ccc(F)cc2)[C@H]2c3cc(C(=O)N4CCCC4)n(Cc4ccc(C)c(F)c4F)c3C[C@H]2CN1C(=O)c1ccccc1 | -0.931 |
| C=CCNC(=O)[C@@H]1[C@H]2C(=O)O[C@H](c3ccccc3)[C@H](c3ccccc3)N2[C@H](c2ccc(O)cc2)[C@@]12C(=O)N(C(=O)OCCOC)c1ccc(C#CC3=CCCCC3)cc12 | 1.29 |
| C#Cc1cc2ccccc2oc1=O | -0.748 |
| COc1cc(NN2C(C(O)c3cc(OC)c(OC)c(OC)c3)C=CC3C(=O)N(C)C(=O)C32)cc(OC)c1OC (stereo not given) | 0.984 |
| CO[C@H]1O[C@H](CO)[C@@H](OC(=O)Nc2ccccc2)[C@H](OC(=O)c2cc3ccccc3[nH]2)[C@H]1OC(=O)c1cc2ccccc2[nH]1 | 0.126 |
| CCOC(=O)C[C@H]1[C@H](OC(=O)Cc2ccc3c(c2)OCO3)[C@@H](NC(=O)c2ccc3ccccc3n2)c2cc(OCCCO)ccc2N1C(=O)c1ccc2ccccc2n1 | 0.495 |
| COc1ccc(C#Cc2ccc3c(c2)[C@]2(C(=O)N3)[C@H](c3ccc(OCCO)cc3)N3[C@H](c4ccccc4)[C@H](c4ccccc4)OC(=O)[C@H]3[C@@H]2C(=O)NC[C@H](O)c2ccccc2)cc1 | 0.72 |
| NCCCCCNC(=O)[C@H]1C[C@H]2C(=O)N3CCC[C@H]3C(=O)N2[C@H]1c1cccc(OCCO)c1 | 0.703 |
| CO[C@H]1O[C@H](CO)[C@@H](OC(=O)Nc2ccc(Br)cc2)[C@@H]2OC(=O)[C@@H](Cc3ccccc3)C/C=C/C[C@H](Cc3ccccc3)C(=O)O[C@@H]12 | 0.602 |

| SMILES | composite z-score |
| --- | --- |
| CCOC(=O)[C@@H]1CCCCN1C(=O)C(=O)OC | 0.547 |
| O=C(Cc1ccccc1)[C@H]1C2C=CCCC(c3ccccc3)=C2CN1Cc1ccccc1 (stereo not given in full) | -0.117 |
| CCOC(=O)C[C@H]1[C@H](OC(=O)Cc2ccc3c(c2)OCO3)[C@@H](NC(=O)C2CCCCC2)c2cc(OCCCO)ccc2N1C(=O)c1ccccc1 | -0.0848 |
| C=C[C@H](C)[C@H](OC(=O)Nc1ccc(SC)cc1)c1ccc(OCCO)cc1 | 0.394 |
| CCCCC(CC)C(O)C1C=CC2C(=O)N(c3ccccc3)C(=O)C2N1Nc1ccccc1F (stereo not given) | 1.23 |
| Cc1ccc(C(C)CC(O)C2C=CC3C(=O)N(c4ccccc4)C(=O)C3N2Nc2ccccc2)o1 (stereo not given) | 1.28 |
| CCOC(=O)C1=C[C@@H](C(C)(C)C)N(S(=O)(=O)c2ccc(C)cc2)[C@H]1c1cccc2ccccc12 | 0.936 |
| CC(C)N1C(=O)C[C@@](C(=O)NC2CC2)(c2ccc([N+](=O)[O-])cc2)[C@H]1c1ccc(CO)cc1 | -0.3 |
| COC(=O)c1c(CC[C@@H](CO)NC(=O)N2CCC[C@H]2Cn2cc(C3(O)CCCCC3)nn2)oc(C(C)=O)c1C(=O)OC | 0.56 |
| NC(=O)NCC#Cc1ccc2c(c1)[C@]1(C(=O)N2)[C@H](c2ccccc2OCCO)N2[C@H](c3ccccc3)[C@H](c3ccccc3)OC(=O)[C@H]2[C@@H]1C(=O)NC[C@H](O)c1ccccc1 | -0.659 |
| CN(C)C(=O)[C@]1(CCC(=O)OC(C)(C)C)N=C(c2ccc(OCCCO)cc2)O[C@@H]1c1ccccc1CN=[N+]=[N-] | 0.7 |
| Cc1ccccc1C(O)C1C=CC2C(=O)NC(=O)C2N1Nc1ccccn1 (stereo not given) | 0.0301 |
| COCCOC(=O)N1C(=O)[C@@]2(c3ccccc31)[C@H](C(=O)NC[C@H](O)c1ccccc1)[C@H]1C(=O)O[C@H](c3ccccc3)[C@H](c3ccccc3)N1[C@@H]2c1ccc(O)cc1 | 1.32 |
| CC1CC/C=C\[C@H]2OC34C=CCN(C(C)C)C(=O)[C@H]3N(CCO)C(=O)[C@@H]4C2C(=O)O1 (stereo not given in full) | -0.979 |
| CCOC(=O)C=Cc1cccc(C)c1O | -0.414 |
| CCCCCCCCCCC(O)C1C=CC2C(=O)N(c3ccccc3)C(=O)C2N1Nc1ccc(C#N)cc1 (stereo not given) | 1.02 |
| COCC(=C=CC[C@H](O)c1ccc(CO)o1)CCO | 0.654 |
